High-throughput results as filed in PubChem.
The list is not random: actives were taken first. Their share in the collection is about 6.2%.
Marburg entry inh = inhibitors of Marburg virus binding or cell entry | Potency, µM (top dose mostly 37.8 µM), for inactives: at the top dose activity change, negative = inhibition, hits mostly inhibitors | AID 540276 | actives 1.8% (n = 300,000) | Marburg virus pseudotyped entry inhibition, cell reporter; calls by dose curve; tested in HEK293 cells; further: potency means the concentration at half of the fitted maximal effect
FMDV inh = blocks foot and mouth disease virus. FMDV antiviral cell-based qHTS. Potency, µM (highest dose often 57.9 µM), for the others: top-dose activity change, negative = inhibition, actives largely listed as inhibitors. actives 1.2% (n = 410,000); calls by dose curve; tested in HEK293T cells; further: read-out not given here; potency means the concentration at half of the fitted maximal effect; nearly all actives have a fitted effect of over 45% in size
HCMV inh = human cytomegalovirus inhibition | HFF cells, HCMV-luciferase reporter, 72 h; active compounds read low | activity change, negative = inhibition, % at 57.5 µM | actives 4.5% (n = 410,000); in the data active means activity change below about -60%; inconclusive means no clear call, values can overlap the other calls; inactive means above about -39%
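Luciferase read-out from HCMV-luciferase-infected HFFs (MOI 1 PFU/cell) 72 h post infection at 37C; compounds added after 16 h cell attachment; activity normalized between buffer-only basal and Salinomycin (10uM) inhibitor controls.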
Lassa entry inh = blocks Lassa virus binding to or entry into cells | Lassa virus pseudotype entry inhibition, cell reporter | Potency, µM (doses to about 37.9 µM), without a hit: top-dose activity change, negative = inhibition, usual class: inhibitors | actives 1.2% (n = 300,000); calls by dose curve; tested in HEK293 cells; further: potency means the concentration at half of the fitted maximal effect; nearly all actives have a fitted effect of over 50% in size
An asterisk follows results filed as active; ? = inconclusive; / = not tested or not shown; + = active, no number; ! = not confirmed by another sample; [ ] = dose if it differs, or a comment. On the % scale 0 is the no-effect control and ±100 the full control effect.

SMILES	Marburg entry inh	FMDV inh	HCMV inh	Lassa entry inh
CCCn1c(=S)[nH]c2cc(C(=O)N3CCCC(C(=O)OCC)C3)ccc2c1=O (stereo unspecified)	?	18µM*	29	-30%
COc1ccc([C@@H]2[C@@H](C(=O)N3CCOCC3)CC(=O)N2C(=O)CCc2ccccc2)cc1	/	/	-7	/
COC(=O)CC=C1c2ccc(OC)cc2[C@@H](OC)[C@@H]1C	4%[14.2 µM]	/	/	?
CCCCN(CC)CCCNC(=O)c1c(C)oc2ncnc(N3CCOCC3)c12	/	-5%	-66*	21%[46.1 µM]
C=CCn1c(C(CCCC)CC(O)COCCC)n[nH]c1=S (stereo unspecified)	/	-21%	-17	/
CCc1ccc(C=C2SC(=S)N(CCCC(=O)Nc3ccc(C(=O)O)cc3)C2=O)cc1	/	3%	?	/
CCN1CCN(Cc2ccc(C)cc2C)CC1	-12%	-24%	8	-28%
Cc1c(C)n(C)c2ccc(C(=O)NCCCN3CCCCC3C)cc12 (stereo unspecified)	/	-2%	+!	2%[46.1 µM]
CCOC(=O)CSc1nc2cc3c(cc2c(=O)n1CCCCCC(=O)NCc1ccc(OC)cc1)OCO3	/	-9%	29	4%[46.1 µM]
CCCc1nc2c(=O)n(C)c(=O)nc-2n(C)n1	?	2.5µM*	-99*	1µM*
COCC(C)n1c(C)cc(C(=O)COC(=O)c2c(NC(C)=O)sc(C)c2C)c1C (stereo unspecified)	2.6µM*	?	-5	?
CC(=O)OC1CC2(O)C3CCC4CC(O)CCC4(C)C3CCC2(C)C1C1=CC(=O)OC1 (stereo unspecified)	?	?	-97*	?
CC(C)(C)C1CCc2nc(NC(=O)c3ccc([N+](=O)[O-])cc3)sc2C1 (stereo unspecified)	2%[46.1 µM]	?	-74*	9%[46.1 µM]
Cc1ccc(C)c(OC2=NS(=O)(=O)c3ccccc32)c1	-39%[46.1 µM]	35µM*	20	0%[46.1 µM]
COc1ccc(C=C2C(=O)NC(=S)NC2=O)cc1	21%	?	?	16%
Cn1c(=O)n(C)c2cc([N+](=O)[O-])c(N3CCN(C(=O)c4cccc(Cl)c4)CC3)cc21	?	35µM*	?	?
Cc1ccc2nc(Nc3nc(CSc4nnc(C)s4)cc(=O)[nH]3)nc(C)c2c1	3%[46.1 µM]	-5%	-81*	/
CCOC(=O)/C(O)=C(\C#N)c1nc2ccccc2[nH]1	-8%[46.1 µM]	?	-64*	-2%[46.1 µM]
COc1ccc(C(=O)Nc2cccc(OCc3cc(=O)n4c5c(sc4n3)CCCC5)c2)cc1	2%[46.1 µM]	-5%	-2	15%[46.1 µM]
COc1ccc(C(=O)NCCN2Cc3ccccc3OC(c3ccsc3)C2)c(OC)n1 (stereo unspecified)	/	-10%	/	/
CCOC(=O)C1CCCN(S(=O)(=O)c2ccc(S(=O)(=O)N(CC)CC)cc2)C1 (stereo unspecified)	/	?	-70*	/
O=C(NCCSCc1cccc(Cl)c1)C1CCN(S(=O)(=O)Cc2ccccc2)CC1	10%[46.1 µM]	-1%	-1	16%[46.1 µM]
CN(C)c1cc(N/N=C/c2ccc(Cl)cc2)nc(N(C)C)n1	?	-13%	?	12µM*
COc1cc(CN2CCc3nc(N4CCN(c5ncccn5)CC4)ncc3C2)cc(OC)c1OC	/	28µM*	-63*	?
CN(C(=O)CSc1ncnc2c(-c3cccs3)nsc12)C1CCCCC1	/	/	16	/
SMILES	Marburg entry inh	FMDV inh	HCMV inh	Lassa entry inh
CC(C)NC(=O)N1CCCC2(CCN(C(=O)c3cc(C(F)(F)F)cc(C(F)(F)F)c3)CC2)C1	/	-8%	/	/
Cc1cccc(NC(=O)c2ccc([N+](=O)[O-])s2)n1	/	24%	-78*	/
O=C(Cc1cccs1)Nc1ccc(C(=O)O)cc1	?	-4%	-77*	5%
CCC(c1nnc(SCC(=O)Nc2ccc(Cl)cc2C(F)(F)F)n1C1CCCCC1)N(C)C (stereo unspecified)	?	-10%	-36	13µM*
COc1cccc(C(=O)Nc2ccc(NC(C)=O)cc2)c1	?	63%	31	0%
O=C(NCCc1ccccc1)c1ccc2nc(N3CCOCC3)sc2c1	/	4%	-8	/
CC(=O)Nc1cccc(NC(=O)C2(c3cccs3)CCOCC2)c1	/	0%	29	21%[46.1 µM]
CC1Cc2cc(S(=O)(=O)NCCc3ccc(Cl)cc3)ccc2N1C(=O)C1CCC1 (stereo unspecified)	/	51%	-6	-22%[46.1 µM]
CS(=O)(=O)c1ccc2nc(NC(=O)CN3CCC(Cc4ccccc4)CC3)sc2c1	-3%[46.1 µM]	0%	-85*	15%[46.1 µM]
CCCCSCCCNC(=O)c1cn(C)c2ccc(S(=O)(=O)N3CCCCCC3)cc2c1=O	10%[46.1 µM]	-5%	2	-5%[46.1 µM]
